# About 83,000 compounds went through this panel and 20% of them were active in at least one assay; those are over-represented in the sample as a whole.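 Negative percent growth values reflect cell death: -40 means 40% of the cells present at the start died, and -100 means all died.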 Values without a mark were called inactive. Activity calls are given as the source filed them. The calls were made as follows: active = growth percent below 10; inactive = the rest.
# Tested on: HOP-92 NSCLC
# Assay: NCI-60 one-dose screen, 48 h (100 = growth as untreated, 0 = no growth, -100 = all killed)
# Settings: 10 µM unless noted
row,SMILES,growth
1,COc1ccc2oc(=O)cc(-c3c(C#N)c(N)n4nc(N)c(C#N)c4c3C#N)c2c1,97.3%
2,O=C1NC(SCc2ccc(F)cc2)=N/C1=C/c1cccc(OCc2ccc(Cl)cc2)c1,68%
3,COc1ccc(Nc2nc(SCC(C)C)nc(-c3ccc(F)cc3)c2C#N)cc1,77.2%
4,COC(=O)/C=C1\SC(=Nc2ccc(F)cc2)N(CCc2c[nH]c3ccccc23)C1=O,106%
5,Nc1c(C(=O)Nc2ccccc2)sc2nc3c(cc12)CN(C(=O)OCc1ccccc1)CC3,52.4%
6,COc1ccc(C2=NN(c3ccc(S(N)(=O)=O)cc3)C(c3ccc(Cl)cc3)C2)c(O)c1 (stereo not given),58.6%
7,COc1ccc(C(C)c2cc(OC)c(OC)c(OC)c2)cc1 (stereo not given),49%
8,COc1ccc(-n2nc(C(=O)NCC(=O)O)nc2-c2ccccc2)cc1,97.1%
9,CCOC(=O)C1=C(C)n2nc(CC#N)c(C#N)c2NC1c1ccc(Cl)cc1 (stereo not given),90%
10,Nc1c(C(=O)Nc2ccccn2)sc2nc3c(cc12)CCCC3,60.2%
11,CCN1CCC[C@H]1c1cc(O)c2c(c1OC)C[C@H]1C[C@H]3[C@H](N)C(=O)C(C(N)=O)=C(O)[C@@]3(O)C(=O)C1=C2O,-3.43% (active)
12,Cc1cc(O)cc(O)c1N=NC1=NCCS1,109%
13,COC(=O)c1cncc(C(=O)Nc2ccc(-n3cnc4ccccc43)cc2)c1,86.7%
14,CNc1cccc2c1C(=O)c1cccc(N)c1C2=O,20.5%
15,O=S(=O)(Nc1nccs1)c1ccc(Nc2nc(-c3ccncc3)cs2)cc1,96.9%
16,CN1C(=O)c2cc(Cl)nc3c(NC(=O)c4cccc(Cl)c4)c(Cl)c(NC(=O)c4cccc(Cl)c4)c1c23,-38.4% (active)
17,O=C(O)COc1ccc2c(=O)c3sc4c(=O)c5ccccc5c(=O)c4c3c(=O)c2c1,104%
18,O=C(Nc1nc(-c2ccccc2)cs1)c1cc(-c2ccc(Br)cc2)nc2ccccc12,6.1% (active)
19,Cc1cc(Nc2nc(SCc3ccc(C(=O)Nc4ccc(F)cc4N)cc3)nn3cccc23)n[nH]1,53.6%
20,O=C1NCc2ccc3c(-c4cccc(Cl)c4)c[nH]c3c21,52.7%
21,O=C(CN1N=C(c2ccc(F)cc2)CCC1=O)Nc1nccs1,86.6%
22,O=C1Nc2ccc(Cl)cc2/C1=N/c1nc(-c2ccc(F)cc2)cs1,34.3%
23,OCCNc1nc(NCCO)nc(Nc2ccc(C3=NN(c4cc(Cl)cc(Cl)c4)C(c4ccc(Cl)cc4)C3)cc2)n1 (stereo not given),60.7%

# Tested on: NCI-H522 lung
# Assay: as above
# Settings: 10 µM unless noted
row,SMILES,growth
1,COc1ccc2nc(-c3ccc(Cl)cc3)cc(-c3nnc(SCC(=O)Nc4ccc(/C(C)=N\O)cc4)o3)c2c1,9.31% (active)
2,C/C(=C\c1cnc(C)s1)[C@@H]1C[C@@H]2O[C@@H]2CCC[C@H](C)[C@H](O)[C@@H](C)C(=O)C(C)(C)[C@@H](O)CC(=O)O1,-2.17% (active)
3,O=C(/C(=C\c1c(-c2ccccc2)[nH]c2ccccc12)S(=O)(=O)c1ccccc1)c1ccccc1,-12.2% (active)
4,O=c1[nH]c(-c2cccc(F)c2)cc2cc(F)ccc12,11.3%
5,O=C1CS/C(=N/c2nnc(-c3ccc(O)cc3)s2)N1,88.6%
6,C[C@H](Oc1cc(-c2cnn(C3CCNCC3)c2)cnc1N)c1c(Cl)ccc(F)c1Cl,73.1%
7,COCCOCCOCc1n(Cc2ccc3ccccc3n2)c2ccccc2[n+]1Cc1ccc2ccccc2n1,-1.7% (active)
8,CCOC(=O)c1cnn(-c2nc(-c3ccc(F)cc3)c(C#N)c(N3CCOCC3)n2)c1N,90.6%
9,CC(=O)c1c(OCC#N)ccc2c(C)cc(=O)oc12,77.3%
10,CN(CCC#N)C(=O)Nc1ccccc1,79.8%
11,C#Cc1ccccc1NC(=O)c1sc2nc3c(cc2c1N)CCCCC3,71.5%
12,COCCOC(=O)COc1ccc(OC)cc1,115%
13,C#C[C@@]1(O)[C@@H](CO)O[C@@H](n2cnc3c(-c4ccccc4)ncnc32)[C@@H]1O,94.8%
14,COc1cc(NCC(=O)Nc2cc(Nc3ccc(C)cc3)ncn2)c(Cl)c(OC)c1Cl,74.1%
15,COc1ccc2oc(=O)cc(-c3c(C#N)c(N)n4nc(N)c(C#N)c4c3C#N)c2c1,80.1%
16,O=C1NC(SCc2ccc(F)cc2)=N/C1=C/c1cccc(OCc2ccc(Cl)cc2)c1,67.5%
17,COc1ccc(Nc2nc(SCC(C)C)nc(-c3ccc(F)cc3)c2C#N)cc1,35.5%
18,COC(=O)/C=C1\SC(=Nc2ccc(F)cc2)N(CCc2c[nH]c3ccccc23)C1=O,68.3%
19,Nc1c(C(=O)Nc2ccccc2)sc2nc3c(cc12)CN(C(=O)OCc1ccccc1)CC3,35.6%

row,SMILES,growth
1,COc1ccc(C2=NN(c3ccc(S(N)(=O)=O)cc3)C(c3ccc(Cl)cc3)C2)c(O)c1 (stereo not given),48.8%
2,COc1ccc(C(C)c2cc(OC)c(OC)c(OC)c2)cc1 (stereo not given),9.34% (active)
3,COc1ccc(-n2nc(C(=O)NCC(=O)O)nc2-c2ccccc2)cc1,82.5%
4,CCOC(=O)C1=C(C)n2nc(CC#N)c(C#N)c2NC1c1ccc(Cl)cc1 (stereo not given),95.4%
5,Nc1c(C(=O)Nc2ccccn2)sc2nc3c(cc12)CCCC3,29.2%
6,CCN1CCC[C@H]1c1cc(O)c2c(c1OC)C[C@H]1C[C@H]3[C@H](N)C(=O)C(C(N)=O)=C(O)[C@@]3(O)C(=O)C1=C2O,-21.4% (active)
7,Cc1cc(O)cc(O)c1N=NC1=NCCS1,90.3%
8,COC(=O)c1cncc(C(=O)Nc2ccc(-n3cnc4ccccc43)cc2)c1,84%
9,CNc1cccc2c1C(=O)c1cccc(N)c1C2=O,62.3%
10,O=S(=O)(Nc1nccs1)c1ccc(Nc2nc(-c3ccncc3)cs2)cc1,97.6%
11,CN1C(=O)c2cc(Cl)nc3c(NC(=O)c4cccc(Cl)c4)c(Cl)c(NC(=O)c4cccc(Cl)c4)c1c23,-54.6% (active)
12,O=C(O)COc1ccc2c(=O)c3sc4c(=O)c5ccccc5c(=O)c4c3c(=O)c2c1,10.9%
13,O=C(Nc1nc(-c2ccccc2)cs1)c1cc(-c2ccc(Br)cc2)nc2ccccc12,43.5%
14,Cc1cc(Nc2nc(SCc3ccc(C(=O)Nc4ccc(F)cc4N)cc3)nn3cccc23)n[nH]1,-14.8% (active)
15,O=C1NCc2ccc3c(-c4cccc(Cl)c4)c[nH]c3c21,1.89% (active)
16,O=C(CN1N=C(c2ccc(F)cc2)CCC1=O)Nc1nccs1,83.2%
17,O=C1Nc2ccc(Cl)cc2/C1=N/c1nc(-c2ccc(F)cc2)cs1,20.7%
18,OCCNc1nc(NCCO)nc(Nc2ccc(C3=NN(c4cc(Cl)cc(Cl)c4)C(c4ccc(Cl)cc4)C3)cc2)n1 (stereo not given),58.9%

# From PubChem BioAssay (NCI)
